Structures can show the parent of a compound that is named as a salt.
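Further: flow cytometry read-out as median GFP intensity of gated cells, compounds added 30 min before Hh-conditioned or mock medium, mock-treated cells serving as unstimulated baseline.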

The subject of the first assay is Drosophila S2 cl14 SmoIP sensor cells. The experiment in a line: normalized SmoIP GFP fluorescence (untreated unstimulated = 0%, untreated Hh-stimulated = 100%); higher = more Smo activation sensor fluorescence. As to conditions: stimulation: Hh conditioned medium (+Hh); compound concentration: 2 uM; 24 h.
Consider `COc1ccc(-c2ccc3c(N4CCOCC4)nc(N4C[C@@H](C)O[C@@H](C)C4)nc3n2)cc1CO`, for which the “normalized SmoIP GFP fluorescence” value came out at 62.1%. The same measure, in the same setting: the figure for `CCN(CC)CCOC(=O)c1ccc(N)cc1` [procaine-novocaine-hcl] is 107%. On the same count and under the same terms, the value for `CN(C)CCC(c1ccc(Br)cc1)c1ccccn1` (stereo not drawn) [brompheniramine] was 138%. On to `CCNC(=O)[C@H]1O[C@@H](n2cnc3c(N)nc(NCCc4ccc(CCC(=O)O)cc4)nc32)[C@H](O)[C@@H]1O`, for which the “normalized SmoIP GFP fluorescence” value amounted to 148%. The same measure, in the same setting: the figure for `CCCc1cc(C)[nH]c(=O)c1CNC(=O)c1cc(-c2ccc(N3CCN(C(C)C)CC3)nc2)cc2c1cnn2C(C)C` is 116%; for `Cc1nc(Nc2ncc(C(=O)Nc3c(C)cccc3Cl)s2)cc(N2CCN(CCO)CC2)n1` [Dasatinib] it is 126%. For `Cc1cc(C)c(CNC(=O)c2cc(-c3ccc(CN4CCOCC4)cc3)cc3c2cnn3C2CCCC2)c(=O)[nH]1`, the “normalized SmoIP GFP fluorescence” value came to 104%.

Take `COCCOc1ccc2c(c1)ncn2-c1ccc2cccc(N3CCC(N)CC3)c2n1`: the “normalized SmoIP GFP fluorescence” value was 264%.

In the case of `CN1C2CCC1CC(OC(=O)C(O)c1ccccc1)C2` (stereo not drawn) [homatropine-bromide], the “normalized SmoIP GFP fluorescence” value amounted to 102%. Same read-out and setting: the value for `Nc1cc(F)ccc1NC(=O)/C=C/c1cnn(C/C=C/c2ccccc2)c1` [rgfp966] was 112%; that for `Cn1cc(-c2ccc3nnc(Sc4ccc5ncccc5c4)n3n2)cn1` was 96.1%; that for `CNCCc1ccccn1` [betahistine-dihydrochloride] was 98.3%. The same measure, in the same setting: the value for `CN1CC2c3ccccc3Oc3ccc(Cl)cc3C2C1` (stereo not drawn) [Asenapine] was 115%; that for `CC(C)(C)c1ccc(C(=O)CCCN2CCC(OC(c3ccccc3)c3ccccc3)CC2)cc1` [ebastine] was 135%; that for `CN1CCN(c2cccc(Nc3nc4c(-c5ccc(S(C)(=O)=O)cc5)cccn4n3)c2)CC1` was 92.1%. The same measure, in the same setting: the value for `CC(C)CN(C[C@@H](O)[C@H](Cc1ccccc1)NC(=O)O[C@H]1CO[C@H]2OCC[C@H]21)S(=O)(=O)c1ccc(N)cc1` [Darunavir-Ethanolate(Prezista)] was 101%; that for `COc1cc(N2CCC(N3CCN(C)CC3)CC2)ccc1Nc1ncc(Cl)c(Nc2ccccc2S(=O)(=O)C(C)C)n1` was 109%; that for `Cc1ccc([C@@H]2O[C@H](CO)[C@@H](O)[C@H](O)[C@H]2O)cc1Cc1ccc(-c2ccc(F)cc2)s1` [canagliflozin] was 123%.

Consider `Cc1nnc(C(C)C)n1C1C[C@H]2CC[C@@H](C1)N2CC[C@H](NC(=O)C1CCC(F)(F)CC1)c1ccccc1` (stereo in doubt) [Maraviroc], for which the “normalized SmoIP GFP fluorescence” value is 122%. For the molecule `COc1ccc2c(c1)c(CC(=O)N1CCOCC1)c(C)n2C(=O)c1ccc(Cl)cc1`, the “normalized SmoIP GFP fluorescence” value amounted to 108%.

`CC(C)n1nc(-c2ccc3oc(N)nc3c2)c2c(N)ncnc21`: the “normalized SmoIP GFP fluorescence” value amounted to 73.9%. With `CCc1cc2c(cc1CC)CC(NC[C@H](O)c1ccc(O)c3[nH]c(=O)ccc13)C2` [indacaterol-maleate], the “normalized SmoIP GFP fluorescence” value is 107%. Still for that read-out and setting: the figure for `CCOC(=O)c1ccc(NC2CCCCC2)c(N)c1` [ferrostatin-1-fer-1] is 116%; for `Oc1ccc(-c2nc(-c3ccc(F)cc3)c(-c3ccncc3)[nH]2)cc1` it is 99.3%. Take `C[C@@H]1CCN(C(=O)CC#N)C[C@@H]1N(C)c1ncnc2[nH]ccc12`: the “normalized SmoIP GFP fluorescence” value amounted to 105%.

Staying with this assay, now noted: stimulation: mock conditioned medium (-Hh); compound concentration: 2 uM; 24 h.
Regarding `O=C(O)C(O)Cc1ccc(O)c(O)c1` (stereo not drawn) [Sodium-Danshensu], the “normalized SmoIP GFP fluorescence” value was -2.82%. Same read-out and setting: the figure for `N#C/C(=C(/N)Sc1ccc(N)cc1)c1ccccc1C(F)(F)F` is 10.2%. Same read-out and setting: the value for `CC(C)(C)c1cc(C(C)(C)C)c(NC(=O)c2c[nH]c3ccccc3c2=O)cc1O` was 7.39%; that for `Cn1c(=O)n(-c2ccc(C(C)(C)C#N)cc2)c2c3cc(-c4cnc5ccccc5c4)ccc3ncc21` was -5.01%; that for `NS(=O)(=O)C#Cc1ccccc1` [pifithrin-u] was -0.0369%.

Turning to `CO[C@H]1C[C@@H]2CC[C@@H](C)[C@@](O)(O2)C(=O)C(=O)N2CCCC[C@H]2C(=O)O[C@H]([C@H](C)C[C@@H]2CC[C@@H](OCCO)[C@H](OC)C2)CC(=O)[C@H](C)/C=C(\C)[C@@H](O)[C@@H](OC)C(=O)[C@H](C)C[C@H](C)/C=C/C=C/C=C/1C` [Everolimus(RAD001)], the “normalized SmoIP GFP fluorescence” value was -10.1%.

Consider `Cc1c(CN2CCN(C(=O)[C@H](C)O)CC2)sc2c(N3CCOCC3)nc(-c3cnc(N)nc3)nc12`, for which the “normalized SmoIP GFP fluorescence” value is -4.35%. On the same count and under the same terms, the value for `NS(=O)(=O)c1ccc(NC(=O)Nc2ccc(F)cc2)cc1` was -3.05%; that for `CC(C)[C@H](C(=O)Nc1ccc(C(=O)NO)cc1)c1ccccc1` was 60.6%; that for `O=C(CCCCCCC(=O)Nc1ccccc1)NO` [Vorinostat-(SAHA)] was 37.6%. The same measure, in the same setting: the figure for `Cn1c(=O)c2[nH]cnc2n(C)c1=O` [Aminophylline(Truphylline)] is -6.51%. Still for that read-out and setting: the figure for `CC(=O)N1CCN(c2ccc(OCC3COC(Cn4ccnc4)(c4ccc(Cl)cc4Cl)O3)cc2)CC1` (stereo not drawn) [Ketoconazole] is 2.64%; for `Cc1cc(C)nc(NS(=O)(=O)c2ccc(NC(=S)NC(=O)COc3ccc(Br)cc3Cl)cc2)n1` it is -4.81%; for `COc1ccc(-c2ccc3c(N4CCOCC4)nc(N4C[C@@H](C)O[C@@H](C)C4)nc3n2)cc1CO` it is -12.5%. As for `CCN(CC)CCOC(=O)c1ccc(N)cc1` [procaine-novocaine-hcl], the “normalized SmoIP GFP fluorescence” value is -3.5%. Same read-out and setting: the value for `CN(C)CCC(c1ccc(Br)cc1)c1ccccn1` (stereo not drawn) [brompheniramine] was -5.17%; that for `CCNC(=O)[C@H]1O[C@@H](n2cnc3c(N)nc(NCCc4ccc(CCC(=O)O)cc4)nc32)[C@H](O)[C@@H]1O` was -8.77%. Same read-out and setting: the figure for `CCCc1cc(C)[nH]c(=O)c1CNC(=O)c1cc(-c2ccc(N3CCN(C(C)C)CC3)nc2)cc2c1cnn2C(C)C` is 5.7%; for `Cc1nc(Nc2ncc(C(=O)Nc3c(C)cccc3Cl)s2)cc(N2CCN(CCO)CC2)n1` [Dasatinib] it is -3.93%. As for `Cc1cc(C)c(CNC(=O)c2cc(-c3ccc(CN4CCOCC4)cc3)cc3c2cnn3C2CCCC2)c(=O)[nH]1`, the “normalized SmoIP GFP fluorescence” value is -0.264%. With `COCCOc1ccc2c(c1)ncn2-c1ccc2cccc(N3CCC(N)CC3)c2n1`, the “normalized SmoIP GFP fluorescence” value was 80%. As to `CN1C2CCC1CC(OC(=O)C(O)c1ccccc1)C2` (stereo not drawn) [homatropine-bromide], the “normalized SmoIP GFP fluorescence” value is -4.81%. Turning to `Nc1cc(F)ccc1NC(=O)/C=C/c1cnn(C/C=C/c2ccccc2)c1` [rgfp966], the “normalized SmoIP GFP fluorescence” value is -0.775%. Still for that read-out and setting: the figure for `Cn1cc(-c2ccc3nnc(Sc4ccc5ncccc5c4)n3n2)cn1` is -1.88%; for `CNCCc1ccccn1` [betahistine-dihydrochloride] it is -3.05%; for `CN1CC2c3ccccc3Oc3ccc(Cl)cc3C2C1` (stereo not drawn) [Asenapine] it is 4.58%. Still for that read-out and setting: the value for `CC(C)(C)c1ccc(C(=O)CCCN2CCC(OC(c3ccccc3)c3ccccc3)CC2)cc1` [ebastine] was 18.3%; that for `CN1CCN(c2cccc(Nc3nc4c(-c5ccc(S(C)(=O)=O)cc5)cccn4n3)c2)CC1` was -3.39%; that for `CC(C)CN(C[C@@H](O)[C@H](Cc1ccccc1)NC(=O)O[C@H]1CO[C@H]2OCC[C@H]21)S(=O)(=O)c1ccc(N)cc1` [Darunavir-Ethanolate(Prezista)] was -5.54%. On the same count and under the same terms, the figure for `COc1cc(N2CCC(N3CCN(C)CC3)CC2)ccc1Nc1ncc(Cl)c(Nc2ccccc2S(=O)(=O)C(C)C)n1` is 10.2%; for `Cc1ccc([C@@H]2O[C@H](CO)[C@@H](O)[C@H](O)[C@H]2O)cc1Cc1ccc(-c2ccc(F)cc2)s1` [canagliflozin] it is -10.2%; for `Cc1nnc(C(C)C)n1C1C[C@H]2CC[C@@H](C1)N2CC[C@H](NC(=O)C1CCC(F)(F)CC1)c1ccccc1` (stereo in doubt) [Maraviroc] it is -13.4%.

Consider `COc1ccc2c(c1)c(CC(=O)N1CCOCC1)c(C)n2C(=O)c1ccc(Cl)cc1`, for which the “normalized SmoIP GFP fluorescence” value was -2.59%. The same measure, in the same setting: the figure for `CC(C)n1nc(-c2ccc3oc(N)nc3c2)c2c(N)ncnc21` is -0.889%; for `CCc1cc2c(cc1CC)CC(NC[C@H](O)c1ccc(O)c3[nH]c(=O)ccc13)C2` [indacaterol-maleate] it is -2.82%; for `CCOC(=O)c1ccc(NC2CCCCC2)c(N)c1` [ferrostatin-1-fer-1] it is -3.05%. `Oc1ccc(-c2nc(-c3ccc(F)cc3)c(-c3ccncc3)[nH]2)cc1`: the “normalized SmoIP GFP fluorescence” value was -1.34%. With `C[C@@H]1CCN(C(=O)CC#N)C[C@@H]1N(C)c1ncnc2[nH]ccc12`, the “normalized SmoIP GFP fluorescence” value is -0.889%.

Source of the values: the supplement of paper PMC5662767.
